# Experimental data as given in PubChem BioAssay (NCI).
# Compounds without any hit were thinned out: in the full panel of roughly 83,000, 20% have a hit.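 Each cell line was grown in a 96-well plate and treated with one concentration of compound for 48 hours. Values below 10 were considered active.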 Unmarked numbers belong to inactive results. Activity calls are given as the source filed them.
# Experiments:
# Test in all cases: NCI-60 one-dose screen, 48 h (100 = growth as untreated, 0 = no growth, -100 = all killed)
# T-47D breast = details: 10 µM
# BT-549 breast = details: 10 µM
# MDA-MB-435 melanoma = details: 10 µM
# SW-620 colon = details: 10 µM
# MCF7 breast = details: 10 µM unless noted
# HCT-116 colon = details: 10 µM
# KM12 colon = details: 10 µM
# HCC-2998 colon = details: 10 µM
SMILES,growth (T-47D breast),growth (BT-549 breast),growth (MDA-MB-435 melanoma),growth (SW-620 colon) [%],growth (MCF7 breast),growth (HCT-116 colon),growth (KM12 colon),growth (HCC-2998 colon)
O=C1c2ccccc2C(=O)N1OCc1ccccc1,92.1%,118%,110%,107,99.5%,99.8%,105%,–
COc1ncnc2c1cnn2C,97.1%,95.4%,107%,105,101%,103%,103%,–
CCOC(=O)Nc1nn[nH]n1,113%,106%,111%,90.2,103%,107%,106%,–
Nc1ncnc2[nH]ncc12,6% (active),-32.8% (active),15.2%,17.5,7.48% (active),5.13% (active),18%,–
O=[N+]([O-])c1ccc(S(=O)(=O)NN=C2CCCCC2)cc1,107%,95.5%,114%,114,102%,97.8%,110%,–
O=C(O)c1cccc([N+](=O)[O-])c1O,101%,93.6%,101%,105,119%,98.9%,110%,–
CCOc1ccc(Br)cc1/C=N\N=C\c1cc(Br)ccc1OCC,93%,108%,103%,101,101%,97.8%,94.2%,–
OC(c1ccccn1)C(O)c1ccccn1 (configuration not stated),109%,106%,115%,109,101%,106%,109%,–
CN(c1ccccc1)c1ncnc2c1ncn2C,100%,101%,106%,97.9,97.8%,104%,108%,–
COc1cc2c(cc1O)CC[C@@H]1C2CC[C@@]2(C)C1CC[C@@H]2O (some centres not stated),31.1%,23.4%,-46.9% (active),12.1,16.4%,7.39% (active),33.5%,–
C#CCSc1nnnn1-c1ccc(Br)c(C)c1,87.6%,103%,95.8%,99.9,82.4%,–,102%,121%
Oc1ccc(O)cc1,114%,82.7%,99.7%,112,–,107%,103%,114%
Cc1ccncc1C(N)=O,84.5%,111%,118%,98.4,96%,–,90.1%,124%
C=CCc1cc(C(C)=O)cc(OC)c1O,118%,97.2%,113%,95.9,106%,–,96.6%,96.3%
COc1ccc(/C(C#N)=C2C=C/C(=N/O)c3ccccc3\2)cc1,64.8%,31%,-57% (active),20.1,13.1%,–,3.23% (active),-11.4% (active)
Cc1ccc(N)cc1[N+](=O)[O-],107%,97.9%,119%,100,76.4%,–,105%,92.5%
Nc1ccc(CC(=O)O)c(N)c1,117%,105%,97.6%,100,99.3%,–,93.5%,104%
NCC(=O)CCC(=O)O,100%,110%,108%,108,–,114%,108%,97.4%
Brc1cnc2ccccc2c1,108%,103%,105%,95.8,101%,–,100%,100%
O=[N+]([O-])c1ccccc1S(=O)c1ccccc1[N+](=O)[O-],73.1%,95.3%,72.2%,44.6,95.2%,51.8%,88.1%,–
Cc1cc2ccccc2c(O)c1C#N,88.8%,97.6%,108%,104,99.3%,105%,105%,–
CSC[C@H](NC(=O)COc1cccc2cnccc12)C(=O)NC(Cc1ccccc1)C(O)C(=O)N1CSC[C@H]1C(=O)NC(C)(C)C (some centres not stated),111%,105%,103%,105,114%,–,116%,108%
Nc1ccc(C(=O)c2ccc(N)c(Br)c2)cc1Br,43.5%,56.4%,-3.36% (active),–,13.2%,14.8%,–,14.1%
O/N=C/c1ccc(O)cc1O,94%,103%,107%,102,98.6%,–,99%,105%
